The values below come from PubChem BioAssay (EPA / NIEHS).

Results filed as inconclusive are left out. The source holds several records for some structures; these can differ, active in one and inactive in another. Active and inactive are the calls of the source. The calls were made as follows: active = hit-call score of the fitted dose curve at least 0.9, where 1 is the maximum; inconclusive = response in the unintended direction; inactive = score below 0.9.

A word on the AC50: it is the midpoint of the concentration-response curve, whichever way the signal moves.

This assay in a line: ACEA_AR_antagonist_AUC_viability: ACEA Biosciences xCELLigence Real-Time Cell Analysis on Androgen Receptor Antagonism for Viability (AID 2283776).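 Also: area under impedance growth curve at 80 h after dosing as viability; hits lower the growth signal relative to DMSO meaning cytotoxicity.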 The protocol:
ACEA_AR_antagonist is a cell-based, single-readout assay that uses 22Rv1, a human prostate cancer cell line, with measurements taken at 80 hours after chemical dosing in a 384-well plate, although TO5 and TO6 (mc0.srcf) used a 96-well plate. Differences in plate size can be ignored given data normalization.ACEA_AR_80hr is one of two assay component(s) measured or calculated from the […] assay. It is designed to make measurements of real-time cell-growth kinetics, a form of growth reporter, as detected with electrical impedance signals by Real-Time Cell Electrode Sensor (RT-CES) technology.Data from the assay component ACEA_AR_antagonist_AUC_viability was analyzed in the positive analysis fitting direction relative to DMSO as the negative control and baseline of activity. Using a type of growth reporter, loss-of-signal activity can be used to understand changes in the viability. Furthermore, this assay endpoint can be referred to as a secondary readout, because this assay has produced multiple assay endpoints where this one serves a viability function. To generalize the intended target to other relatable targets, this assay endpoint is annotated to the cell cycle intended target family, where the subfamily is cytotoxicity.
The xCELLigence system Multi-E-Plate stations were used to measure the time-dependent response to chemicals. Each compound was tested in an eight-point, 1:4 serial dilution series starting at a maximum final concentration of 100 uM. A maximum starting concentration of 0.5% DMSO was present in the 100 uM chemical samples and was diluted along with the test article dilution series. The screen was performed in biological duplicate using two separate, 96-well, E-Plates 96 for each dilution series (n = 2). Positive controls (MG132 and testosterone) and a negative control (assay media) were tested in quadruplicate on each testing plate. Then, 0.5% and 0.125% DMSO were tested in duplicates in each plate to serve as solvent controls for the 2 highest concentrations of testing compounds: 100 uM and 25 uM. Reference compounds were tested with 8 concentrations with 1:5 serial dilutions. All screening was carried out by ACEA Biosciences, Inc. (San Diego, CA). 22Rv1 cells purchased from ATCC were maintained in media supplemented with 10% fetal bovine serum (FBS). Before screening, 22Rv1 cells were preconditioned in assay medium. Cells were then detached and seeded in E-Plates 96 in assay medium. After overnight monitoring of growth once every hour, compounds were added to […] cells and remained in the medium until the end of the experiment. Cellular responses were then recorded once every 5 min for the first 5 h, and once every hour for an additional 100 h.
On to `CCCCCC(=O)O[C@]1(C(C)=O)CC[C@H]2[C@@H]3CCC4=CC(=O)CC[C@]4(C)[C@H]3CC[C@@]21C`, for which the AC50 is 0.416 µM (active).

Take `CC(C)(C)c1cccc(O)c1`: the compound was called inactive.

For `CC(=O)C1=C(C)[C@@H]2C[C@@]3(C1)[C@H](C)CC[C@H]3C2(C)C`, the outcome was inactive.

Consider `CCCCCCCCCOS(=O)(=O)O`, for which the result was inactive.

As for `CC(=O)C1C(=O)C=C(C)OC1=O` (stereo not given), the call was inactive.

On to `O=C(O)CS`, for which the call was inactive.

For the compound `O=c1cc(-c2ccc(O)cc2)oc2cc(O)cc(O)c12`, the AC50 was 6.43 µM (active).

In the case of `[Na+]`, the result was inactive.

`C1CCCNCC1`: the outcome was inactive.

For the compound `CC(=O)OC(C)(C)C1CC=C(C)CC1` (stereo not given), the outcome was inactive.

Consider `CCCCC(CC)COCCO` (stereo not given), for which the result was inactive.

In the case of `CCC(C)C1CCCCC1=O` (stereo not given), the compound was classed as inactive.

In the case of `CC(CCO)CC(C)(C)C` (stereo not given), the compound was called inactive.

Consider `C=CC(O)CCCCC` (stereo not given), for which the compound was classed as inactive.

As for `CCCCCCCCCCCCOCCOS(=O)(=O)O`, the result was inactive.

For the compound `CCCO[Si](OCCC)(OCCC)OCCC`, the compound was called inactive.

As to `CN(C)C(=O)Nc1ccccc1`, the outcome was inactive.

`COC(=O)c1ccc(C(=O)OC)cc1`: the outcome was inactive.

On to `OCC=Cc1ccccc1`, for which the call was inactive.

For `COc1ccccc1O`, the compound was classed as inactive.

`C#C[C@]1(O)CC[C@H]2[C@@H]3CCc4cc(O)ccc4[C@H]3CC[C@@]21C`: the compound was classed as inactive and the AC50 was 30.5 µM (active).

Take `CC1COC(=O)O1` (stereo not given): the call was inactive.

In the case of `O=Cc1ccccc1O`, the outcome was inactive.

On to `CCCCOCCOCCO`, for which the call was inactive.

With `CCC(C)(C)C1CCC(=O)CC1`, the compound was called inactive.

For `CC(C)C(=O)c1ccccc1`, the result was inactive.

On to `O=C(c1ccc(OCCN2CCCCC2)cc1)c1c(-c2ccc(O)cc2)sc2cc(O)ccc12`, for which the AC50 is 21.7 µM (active).

For the compound `CC(C)(CO)CO`, the outcome was inactive.

For `CCCCCCOc1ccc(O)cc1`, the AC50 was 10.4 µM (active).

Turning to `CCC(=O)OC(C)(C)C1CC=C(C)CC1` (stereo not given), the compound was classed as inactive.

Take `CCCCCCCC(=O)N(C)C`: the result was inactive.

For the compound `CCCCCCCCOC(C)=O`, the compound was classed as inactive.

As for `CC(O)CNCC(C)O` (stereo not given), the compound was called inactive.

For `Cc1cccc(O)c1`, the call was inactive.

For the compound `CCC(C)(C)C1CCC(OC)CC1` (stereo not given), the compound was called inactive.

With `C1=COCCC1`, the compound was called inactive.

With `O=C(OCc1ccccc1)c1ccccc1O`, the compound was classed as inactive.

Turning to `CCCc1ccc(N)cc1`, the compound was called inactive.

As to `COC(=O)C(C)Oc1ccc(Oc2ncc(C(F)(F)F)cc2Cl)cc1` (stereo not given), the compound was called inactive.
